Results on 14 compounds are retold here after PubChem BioAssay.

Assay [1] in a line: inhibitors of TNFa-induced NFkB p65 translocation, primary screen, imaging, HUVEC, MLSMR starter and 10KST1 sets (AID 438).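 Also: compound added about 3h40 before a 20 min TNFalpha stimulation.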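 As to inhibition: signal is the nuclear over cytoplasmic p65 intensity ratio per well.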 The note with it: HUVEC TNFa-induced p65 nuclear translocation; cell count: measured here: nuclei count (cytotoxicity indicator), at 2.08 µM; inhibition: at 2 µM, stronger effect = higher value, 0% TNFa-plus-vehicle, 100% no-TNFa wells.
A short description of assay [2]: reduction of polyQ htt aggregates in cells – imaging, exon1htt(103Q)mCFP cells, high-content imaging, primary screen (AID 483;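 active = visual image review flags a hit and inhibition of aggregation exceeds 20%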;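 also: compound exposure lasted 3 days before fixation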;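 as to nuclei count: percent of the per-plate median nuclei count of sample wells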). The following applies: exon1htt(103Q)mCFP cell line, aggregate imaging, at 2 µM; inhibition of aggregation: stronger effect = higher value; nuclei count: measured here: cell count, toxicity.
A short description of assay [3]: endothelial E-selectin expression blockers – imaging, HUVEC, immunofluorescence, MLSMR starter and 10KST1 sets, primary screen (AID 487;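 active = visually confirmed hit in the image check and inhibition above 20%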;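 as to inhibition: signal is fraction of cell area covered by stained E-selectin grains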;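 as to nuclei count: 100% = median nuclei count of all wells on the same plate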). The note with it: HUVEC TNFalpha-induced E-selectin immunofluorescence imaging, at 2 µM; inhibition: stronger effect = higher value; nuclei count: measured here: cell number, toxicity.
In assay [4] the target is Voltage-gated potassium channel subunit beta-2 (Rattus norvegicus) (UniProt P62483). The experiment in a line: inhibitors of rat Kvbeta2 reductase activity – biochemical, NADPH fluorescence, primary screen (AID 622;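 active = fluorescence slope higher than the sample average by over 3 SD, cut at about -0.22 in these data, passing the limit was not always enough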;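 also: slope of raw intensity against log time taken from 70 to 1610 s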). The note with it: recombinant KvBeta, 4-cyanobenzaldehyde reduction, at 10 µM, stronger effect = higher value.
Voltage-gated potassium channel subunit beta-2 (Rattus norvegicus), sequence (P62483 whole entry, looked up): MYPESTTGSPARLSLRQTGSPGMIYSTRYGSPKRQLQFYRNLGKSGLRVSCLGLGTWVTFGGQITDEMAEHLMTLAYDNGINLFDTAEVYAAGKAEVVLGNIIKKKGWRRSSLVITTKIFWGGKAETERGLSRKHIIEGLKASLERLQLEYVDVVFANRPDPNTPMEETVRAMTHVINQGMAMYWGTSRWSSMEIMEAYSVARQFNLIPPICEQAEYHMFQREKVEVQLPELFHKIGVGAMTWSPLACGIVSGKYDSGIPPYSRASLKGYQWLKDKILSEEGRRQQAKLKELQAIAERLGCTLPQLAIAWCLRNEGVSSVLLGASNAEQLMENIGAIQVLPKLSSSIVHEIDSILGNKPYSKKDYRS
Assay [5] has the same target. The experiment in a line: enhancers of rat Kvbeta2 NADPH turnover – biochemical, NADPH fluorescence, primary screen (AID 623;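 active = NADPH fluorescence slope more negative than the mean of all samples by about 3 SD, 99.7% confidence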;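 also: fluorescence intensity change per second fitted from 20 to 320 s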). The note with it: Recombinant KvBeta, NADPH fluorescence decrease slope, 10 min; at 10 µM; stronger effect = lower value.
Assay [6] deals with Alpha-2C adrenergic receptor (Homo sapiens) (UniProt P18825). Put plainly: compounds altering alpha2C-coupled GIRK flux – cell-based, HEK293 alpha2C/GIRK1/2, thallium flux, primary screen (AID 624;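 active = fluorescence slope after compound addition differing from the mean of all screened samples at 99.7% confidence, in either direction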;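 also: slope of fluorescence ratio to pre-addition baseline per second over 15 to 24 s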). The following applies: thallium flux BTC fluorescence, at 10 µM, actives lie on both sides.
Alpha-2C adrenergic receptor (Homo sapiens), sequence (P18825 whole entry, looked up): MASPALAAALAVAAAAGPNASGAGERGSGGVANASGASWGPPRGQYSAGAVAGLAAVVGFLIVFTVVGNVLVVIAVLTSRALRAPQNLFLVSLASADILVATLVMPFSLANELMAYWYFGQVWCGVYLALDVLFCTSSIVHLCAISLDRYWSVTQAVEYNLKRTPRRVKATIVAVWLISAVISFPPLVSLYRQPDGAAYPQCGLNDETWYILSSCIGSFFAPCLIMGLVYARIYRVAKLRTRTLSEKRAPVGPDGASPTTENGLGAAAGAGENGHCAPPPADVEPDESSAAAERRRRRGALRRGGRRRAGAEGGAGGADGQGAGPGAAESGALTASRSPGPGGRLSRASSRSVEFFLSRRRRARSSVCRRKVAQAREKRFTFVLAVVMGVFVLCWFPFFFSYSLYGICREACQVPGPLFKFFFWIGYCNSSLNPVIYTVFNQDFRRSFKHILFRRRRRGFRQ
A short description of assay [7]: blockers of RIG-like receptor reporter activation – cell-based, Sendai virus stimulus, luciferase, 10K MLSCN set, TLR/RLR signaling modifier project, primary screen (AID 602276;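 active = inhibition at or above 50% at 10 µM; inactive = inhibition below 50%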;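 also: firefly luciferase from ISG56 promoter only with Renilla not read in this screen; 0% = Sendai virus plus DMSO and 100% = medium plus DMSO without virus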). The note with it: HEK293 RL24 IRF3 luciferase reporter, at 10 µM, stronger effect = higher value. For orientation: In a reporter assay the amount or activity of a reporter protein is the signal.
Assay [8] can be described thus: TLR3 IRF3 reporter activation blockers – cell-based, poly I:C stimulus, luciferase, 10K MLSCN set, primary screen (AID 602277;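 active = inhibition of the reporter signal at or above 50%; inactive = inhibition below 50%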). The note with it: HEK293-TLR3 RL24 IRF3 luciferase reporter, at 10 µM, stronger effect = higher value.

The source made the active and inactive calls.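 The calls were made as follows, unless noted: active = inhibition above 20% together with a positive visual image hit; inconclusive = visual image hit but inhibition not above 20%; inactive = no visual image hit.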

Turning to `O=C(CCCOc1ccccc1)N1CCN(c2ccccn2)CC1`, the cell count in assay [1] is 232. Further, the inhibition in assay [1] was -4.8% (inactive); in assay [3], -18.6% (inactive); in assay [7], 2.47% (inactive); in assay [8], -54.1% (inactive). For the same compound, the inhibition of aggregation in assay [2] was 15.3% (inactive). Further, the nuclei count stood at 53.2% in assay [2] and 78% in assay [3]. In assay [4], the fluorescence slope is -0.487 (inactive). For the same compound, the NADPH fluorescence slope in assay [5] is -3.3e-07 (inactive). Further, the slope in assay [6] is 0.00525 (inactive).
On to `Cc1cc(C)n(-c2ccc3cccc(NS(C)(=O)=O)c3n2)n1`, for which, in assay [1], the cell count is 221. Moreover, the inhibition in assay [1] is 13.2% (inactive); in assay [3], 26.7% (inactive); in assay [7] it was 11% (inactive); in assay [8], 12.8% (inactive). For the same compound, in assay [2], the inhibition of aggregation was -10.7% (inactive). Also, the values for the nuclei count in assay [2] and in assay [3] were 76.6% and 107%, respectively. Further, the fluorescence slope in assay [4] is -0.392 (inactive). For the same compound, the NADPH fluorescence slope in assay [5] was -3.1e-05 (inactive). Also, the slope in assay [6] is 0.00539 (inactive).
As for `CCOCCOc1nc2c(c(=O)n(C)c(=O)n2C)n1Cc1ccc(C)cc1`, the cell count in assay [1] came to 830. Moreover, the inhibition is 2.3% (inactive) in assay [1], -35.1% (inactive) in assay [3], -11.5% (inactive) in assay [7] and -21.6% (inactive) in assay [8]. Also, in assay [2], the inhibition of aggregation is -33.5% (inactive). The figures for the nuclei count in assay [2] and in assay [3] were 102% and 114%, respectively. Moreover, the fluorescence slope in assay [4] is -0.46 (inactive). In assay [5], the NADPH fluorescence slope was 5.4e-05 (inactive). Moreover, the slope in assay [6] is 0.00568 (inactive).
Consider `CCOC(=O)c1[nH]c2ccccc2c1NC(=O)C(CC)CC`, for which, in assay [1], the cell count came out at 689. The inhibition is -10.7% (inactive) in assay [1], -11% (inactive) in assay [3], 12.4% (inactive) in assay [7] and 40.3% (inactive) in assay [8]. The inhibition of aggregation in assay [2] is -18.7% (inactive). The nuclei count in assay [2] came to 118%; in assay [3], 107%. The fluorescence slope in assay [4] was -0.466 (inactive). In addition, the NADPH fluorescence slope in assay [5] was -3.3e-05 (inactive). Moreover, in assay [6], the slope is 0.00668 (inactive).
Take `Cc1cc2cc(CN(CCCN3CCOCC3)C(=O)NC3CCCCC3)c(=O)[nH]c2cc1C`: the cell count in assay [1] is 540. Further, the inhibition is -2.5% (inactive) in assay [1], 0.4% (inactive) in assay [3], 10.2% (inactive) in assay [7] and 34.8% (inactive) in assay [8]. For the same compound, in assay [2], the inhibition of aggregation is -7.3% (inactive). Moreover, the nuclei count turned out to be 93.3% in assay [2] and 105% in assay [3]. Further, in assay [4], the fluorescence slope was -0.484 (inactive). The NADPH fluorescence slope in assay [5] is 6.2e-07 (inactive). For the same compound, the slope in assay [6] was 0.00496 (inactive).
On to `Cc1ccc(C(=O)NC(Cc2c[nH]c3ccccc23)C(=O)O)o1` (centres undefined), for which the cell count in assay [1] worked out at 507. The inhibition in assay [1] is 4.3% (inactive); in assay [3], -25% (inactive); in assay [7], -7.86% (inactive); in assay [8], 22.8% (inactive). Besides, the inhibition of aggregation in assay [2] was -3.1% (inactive). Moreover, the nuclei count in assay [2] is 110%; in assay [3], 120%. In addition, in assay [4], the fluorescence slope is -0.485 (inactive). In addition, in assay [5], the NADPH fluorescence slope was 5.1e-05 (inactive). Also, the slope in assay [6] was 0.0112 (active).
Take `CCN(CC)CCN1C(=O)C(O)=C(C(=O)c2cccs2)C1c1ccc(C)o1` (centres undefined): the cell count in assay [1] came out at 343. The inhibition was 12.4% (inactive) in assay [1], -153% (inactive) in assay [3], 2.4% (inactive) in assay [7] and -5.17% (inactive) in assay [8]. Moreover, the inhibition of aggregation in assay [2] is -10.4% (inactive). Moreover, the nuclei count in assay [2] amounted to 91.9%; in assay [3], 111%. Moreover, the fluorescence slope in assay [4] is -0.411 (inactive). Besides, in assay [5], the NADPH fluorescence slope is -3.6e-05 (inactive). The slope in assay [6] is 0.00478 (inactive).
For `CNC(=O)c1ccsc1NC(=O)CN1C(=O)CCC1=O`, the cell count in assay [1] came out at 469. The inhibition in assay [1] is -5.4% (inactive); in assay [3], 4.8% (inactive); in assay [7], 6.37% (inactive); in assay [8], 28.8% (inactive). Moreover, the inhibition of aggregation in assay [2] was 10.7% (inactive). In addition, the nuclei count is 90.3% in assay [2] and 113% in assay [3]. Moreover, in assay [4], the fluorescence slope was -0.451 (inactive). The NADPH fluorescence slope in assay [5] is -5.2e-05 (inactive). Besides, in assay [6], the slope is 0.00494 (inactive).
`CCCOc1cccc(C(=O)N(Cc2ccco2)C2CCS(=O)(=O)C2)c1` (centres undefined): in assay [1], the cell count stood at 378. Also, the inhibition was 1.7% (inactive) in assay [1], -94.2% (inactive) in assay [3], 2.23% (inactive) in assay [7] and -2.97% (inactive) in assay [8]. Moreover, the inhibition of aggregation in assay [2] is -7.9% (inactive). Moreover, the nuclei count in assay [2] turned out to be 100%; in assay [3] it was 112%. The fluorescence slope in assay [4] is -0.442 (inactive). Further, the NADPH fluorescence slope in assay [5] is -3.3e-05 (inactive). In assay [6], the slope is 0.00536 (inactive).
With `CC(=O)Nc1c(C(=O)C2CC2)oc2ccccc12`, the cell count in assay [1] was determined as 514. The inhibition in assay [1] is 2.2% (inactive); in assay [3] it was -8.1% (inactive); in assay [7] it was -3.28% (inactive); in assay [8], 2.69% (inactive). The inhibition of aggregation in assay [2] is -10.5% (inactive). The nuclei count in assay [2] turned out to be 102%; in assay [3], 117%. For the same compound, the fluorescence slope in assay [4] is -0.448 (inactive). For the same compound, the NADPH fluorescence slope in assay [5] is -2.5e-05 (inactive). Moreover, in assay [6], the slope is 0.00698 (inactive).
For `Cc1cc(C)n2nc(S(=O)(=O)N(C)c3ccccc3)nc2n1`, the cell count in assay [1] is 679. Besides, the inhibition in assay [1] was -2.6% (inactive); in assay [3], -66.9% (inactive); in assay [7], 7.86% (inactive); in assay [8], 34.2% (inactive). Also, the inhibition of aggregation in assay [2] was 16.2% (inactive). Further, the nuclei count was 102% in assay [2] and 114% in assay [3]. Moreover, the fluorescence slope in assay [4] is -0.568 (inactive). Further, in assay [5], the NADPH fluorescence slope was -5.7e-05 (inactive). Moreover, the slope in assay [6] was 0.00717 (inactive).
As to `CCCOc1ccc(N2C(=O)CC(SCCN)C2=O)cc1` (centres undefined), the cell count in assay [1] was found to be 428. Moreover, the inhibition was -8.7% (inactive) in assay [1], -48.7% (inactive) in assay [3], -37.6% (inactive) in assay [7] and -77.1% (inactive) in assay [8]. Further, the inhibition of aggregation in assay [2] is -9.8% (inactive). Further, the nuclei count in assay [2] and in assay [3] was 116% in each case. In addition, the fluorescence slope in assay [4] was -0.4 (inactive). Further, in assay [5], the NADPH fluorescence slope is -1.8e-05 (inactive). Further, the slope in assay [6] was 0.00441 (inactive).
With `CCn1c(SCC(=O)C(C)(C)C)nnc1-c1cnccn1`, the cell count in assay [1] was 581. In addition, the inhibition was 6.5% (inactive) in assay [1], -27.3% (inactive) in assay [3], 2.48% (inactive) in assay [7] and 1.65% (inactive) in assay [8]. The inhibition of aggregation in assay [2] was 9.1% (inactive). Also, the nuclei count in assay [2] worked out at 98.5%; in assay [3], 100%. In assay [4], the fluorescence slope is -0.51 (inactive). Besides, the NADPH fluorescence slope in assay [5] was -6.4e-06 (inactive). Also, the slope in assay [6] is 0.00526 (inactive).
In the case of `NC(=O)NC(=O)CSc1cccc(C(F)(F)F)c1`, the cell count in assay [1] stood at 570. The inhibition in assay [1] is -10.9% (inactive); in assay [3] it was -77.3% (inactive); in assay [7] it was 13.4% (inactive); in assay [8] it was 18.2% (inactive). The inhibition of aggregation in assay [2] was -3.2% (inactive). In addition, the nuclei count worked out at 101% in assay [2] and 123% in assay [3]. In addition, in assay [4], the fluorescence slope is -0.51 (inactive). For the same compound, the NADPH fluorescence slope in assay [5] was -6.1e-05 (inactive). In addition, in assay [6], the slope was 0.00622 (inactive).

A word on the inhibition: it is the change of the read-out against control, counted positive when it falls.
